# From PubChem BioAssay
# The entries come from a sample that favours hits as a whole.
# Pf Dd2 inh: qHTS Primary assay for Inhibitors of Plasmodium falciparum Dd2 growth in vitro; P. falciparum Dd2 growth, SYBR Green, 72 h; Potency, µM (titrated, usually from 28.9 µM), for the others: top-dose activity, negative = inhibition, actives largely listed as inhibitors; 4.3% of 120,000 active; active = well fitted inhibition curve with a large enough effect;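 note: plate controls were DMSO vehicle for no effect and reference drug for full effect; nearly all actives have a fitted effect of over 65% in size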
#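 Infected erythrocytes (Dd2, 0.3% parasitemia, 2.5% hematocrit final) are added to compound in RPMI-1640/Albumax II medium, grown 72 h at 37C in low oxygen, then lysed with saponin/Triton-X containing SYBR Green and read by fluorescence.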
# An asterisk follows results filed as active; i = inactive; ! = a repeat was not active; [ ] = remark or other dose. Potency is the fitted concentration of half-maximal effect.
SMILES,Pf Dd2 inh
COc1ccc2[nH]c3c(c2c1)CCNC31CCN(C(=O)c2sc(C)nc2C)CC1,-1.5%
OCCOCCn1cnc(-c2ccccc2)c1-c1ccc(-n2cccn2)cc1,-25.4%
C#CCOc1ccccc1-c1c(-c2ccccc2)ncn1CCCO,-24.2%
N#Cc1ccc(O[C@@H]2CCOC[C@H]2NC(=O)NCc2ccco2)cc1,-11.0%
Cc1cc(CN2CCCC23CCN(c2nc4ccccc4o2)CC3)on1,-15.8%
CCCS(=O)(=O)N1CCC2(CC1)CC(N1CCN(C(C)=O)CC1)CCO2 (stereo not drawn),13.8%
Cc1ccc(-c2nnn3c2nc(N2CCC(C)CC2)c2ccccc23)cc1,-11.1%
Cc1cc(S(=O)(=O)N(C)CC2CCOCC2)ccc1F,17.9%
COc1ccccc1-c1ncc2c(n1)OCCN(Cc1ccc(F)cc1F)C2=O,i
CC(C)N1C(=O)C2(CCCC2)C1C(=O)NCc1nc2ccccc2n1C (stereo not drawn),-17.3%
C#C[C@H]1CN2CC[C@H]1C[C@@H]2CNCc1ccc(C(C)C)cc1,i
COc1cccc(CN2CCOCCNC(=O)CC2)c1,-12.1%
Cc1cc(=O)n(CC(=O)Nc2ccc(C)c(C)c2)c(N(C)Cc2ccccc2)n1,i
CCOc1ccccc1C(=O)N1CCN(c2cc(-c3cccs3)[nH]n2)CC1,i
COc1ccc(NC(=O)c2sc3nc4c(cc3c2N)CN(Cc2ccccc2)CC4)cc1OC,i
COCC1CN(C2CCC2)CC12CCN(C(=O)c1cn(C)cn1)CC2 (stereo not drawn),13.8%
CCOC(=O)c1c(C)[nH]c(CCC(=O)NCCCN2CCN(c3ccccc3F)CC2)c1C,11.2µM*
CN1C[C@H](O)C[C@H]1c1nnc2n1CCN(C(=O)CCc1c[nH]c3ccccc13)CC2,-2.4%
COc1cc(C2c3c(oc4ccccc4c3=O)C(=O)N2Cc2ccccc2Cl)ccc1O (stereo not drawn),-26.2%
COc1ccc(C2=NN(CC(=O)NCc3ccccc3Cl)C(=O)CC2)cc1,6.4%
Cc1ccc(-c2nc(CN3C(=O)CN=C(c4ccccc4Cl)c4cc(Cl)ccc43)c(C)o2)cc1,11.2µM*
Cc1ccc(CNc2ccc3nnc(C4CCC4)n3n2)o1,7.08µM*
CCOC(=O)C1(Cc2ccccc2F)CCCN(C(=O)c2cccc(C(=O)OC)c2)C1 (stereo not drawn),i
COc1cccc(Cn2c(C)c(CNC3CCCCC3)c(C(=O)O)c2C)c1,13.3%
COCCOC1CCOC2(CCN(C(=O)Cc3c[nH]c4ccccc34)CC2)C1 (stereo not drawn),11.2µM*
SMILES,Pf Dd2 inh
NC(=O)NCC(=O)N[C@H]1CC[C@H](Nc2nccc(-c3ccncc3)n2)C1,-27.3%
O=C(c1cc2ccccc2[nH]1)N1CCN(c2cc(-c3ccccc3)[nH]n2)CC1,i
Cc1noc(C)c1S(=O)(=O)N1CCC2(CC1)CC(N1CCN(C(C)C)CC1)CCO2 (stereo not drawn),-10.0%
NC(=O)N1CCCC(C(=O)N2CCCN(c3ccc(F)cc3)CC2)C1 (stereo not drawn),0.2%
COCCCNC(=O)c1ccnc(-c2nnc3ccc(N(C)C)nn23)c1,-20.0%[44.1 µM]
Cc1cnc(CC2CCN(Cc3ccc(F)cc3F)C2)n1CC1CC1 (stereo not drawn),-5.3%
Cc1ncoc1C(=O)NCCc1ncc(C)n1CC1CC1,-4.7%
CCc1nc2c(c(-c3ccc(OC)cc3)n1)CCN([S+](=O)([O-])c1cccs1)CC2,-13.7%
COC(=O)C1CCN(C(=O)CC[C@H]2CNC(=O)[C@@H]3[C@@H](CCN3Cc3ccc(OC)cc3)N2C)CC1,-12.0%
Nc1nccc(N2CCN(Cc3ccccc3F)C(CCO)C2)n1 (stereo not drawn),-11.2%
CC(C)NC(=O)c1ccc(-n2c(-c3ccccc3)cc3c2CCCC3)cc1,i
CCCc1noc(-c2cn(C3CCN(C(=O)c4ccsc4)CC3)nn2)n1,i
Cc1nc(C)c(CN(C)C2CCCN(CCc3ccccc3)C2)nc1C (stereo not drawn),-15.8%
O=C(c1ccc(Cn2ccnc2)o1)N1CCCn2nc(CO)cc2C1,-13.7%
Cc1cccc(OCCCSc2nc(-c3ccc(C(C)(C)C)cc3)nc3cc(=O)[nH]n23)c1C,10µM*
COc1ccc(-c2nc(C3CC3)nc3c2CCN(Cc2ccccc2)CC3)cc1,5.01µM*
Cc1oc(C(O)c2ccccc2)nc1C(=O)Nc1ccc2c(c1)NC(=O)CO2 (stereo not drawn),10µM*
COc1cccc(-c2ccc(CN3CCCC(c4nc5ccc(C)cc5c(=O)[nH]4)C3)cc2)c1 (stereo not drawn),7.94µM*!
O=C1NC2(CN(Cc3ccc(OC(F)(F)F)cc3)C2)Oc2ccccc21,-11.2%
Cc1ccc(NC(=O)CN2C(=O)CC(c3ccc(F)cc3)=Nc3ccccc32)cc1F,-28.4%
Clc1ccc(-c2cnc3n[nH]c(-c4ccccc4)c3n2)cc1,-4.0%[44.1 µM]
O=S(=O)(c1cccs1)N1CCc2nc(C3CC3)nc(-c3ccc(Cl)cc3)c2C1,-10.8%
Cc1cnc(C2CCOCC2)n1C1CCCN(C(=O)COc2ccc(F)cc2)C1 (stereo not drawn),i
COc1cc(Cl)cc(CN2CCC3(CCCNC3)C2)c1OC (stereo not drawn),8.91µM*
CC(=O)NC[C@H]1C[C@@H]2CCN1C[C@@H]2c1cc(-c2ccc(F)cc2)nc(C)n1,i
SMILES,Pf Dd2 inh
CCOc1ccc(CC(=O)N2CCC(Cc3nc(-c4ccc(OC)cc4)no3)CC2)cc1,8.91µM*
CC(C)c1nc2c(c(-c3ccc(Cl)cc3)n1)CN([S+](=O)([O-])c1cccs1)CC2,i
COc1ccc(NC(=O)OC[C@H]2C[C@@H]3CCN2C[C@@H]3c2cc(C3CCCC3)nc(-c3ccncc3)n2)cc1,1.78µM*
O=C(CCc1ccccc1)N1CCC2(CC1)N=C(c1cccc(Br)c1)NO2,-19.6%
Oc1cccc(CN2CCCC23CCN(c2ccc(C(F)(F)F)cn2)CC3)c1,4.47µM*
O=C1Nc2ccccc2C12CCN(Cc1ccc(C(F)(F)F)cc1)CC2,12.6µM*
Cc1cc(C(F)(F)F)nn1CC(=O)NCC1Cn2cccc2C(=O)N1CC(C)C (stereo not drawn),9.6%
CNc1ccc(C)cc1C(=O)NC(C(=O)O)c1c(C)n[nH]c1C (stereo not drawn),25.6%
CC(C)c1noc(CC2CCN(C(=O)c3ccc(N(C)C)cc3)CC2)n1,-0.3%
O=C(NCCCc1ccccc1)C1CCN(C(=O)c2ncn3c2COC(c2ccccc2)C3)CC1 (stereo not drawn),-3.8%
COC(=O)c1ccc(NC(=O)CSc2nc3c(c(=O)n(C)c(=O)n3C)n2Cc2ccccc2)cc1,25.5%
FC(F)Oc1ccccc1CN1CCCC12CCN(c1ncccn1)CC2,i
CCCCc1ccc(NC(=O)CN2C(=O)C(c3ccccc3)=NC23CCCC3)cc1,i
Clc1ccccc1CNC1(Cc2cc(-c3ccccc3)on2)COC1,8.2%[44.1 µM]
COc1ccc(CN2C=C(C(=O)OCc3noc(-c4ccccc4F)n3)C(C)=NS2(=O)=O)cc1,-18.1%
COc1ccc(NC(=O)c2c(C)oc3ccc(O)c(CN4CCN(Cc5ccccc5)CC4)c23)cc1,1.26µM*
Cc1ccccc1C(=O)Nc1ccc([C@H]2OCC(=O)N(C)[C@@H]2CO)cc1,12.7%[44.1 µM]
FC(F)(F)CN1C2CCC1CN(c1cnc3ccccc3c1)C2,-27.4%
